# From PubChem
# AHR activator = human AHR activation | P35869 | AHR-responsive luciferase reporter cells, luminescence | activation, % at 5 µM | 320,000 compounds, 2.5% hits | AID 2796; in the data active = activation above about 47%;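 also: 0% = vehicle wells and 100% = reference agonist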
# HSF1 inhib = HSF1 inhibition; NIH3T3-HGL HSE-luciferase, MG132-induced, luminescence 8 h; stronger effect = lower value; activity change, negative = inhibition, % at 7.5 µM (by protocol); 300,000 compounds, 0.77% hits;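 active = more than half of replicate wells show activity change below -50%, luminescence cut by over half; inconclusive = some wells, but at most half, below -50%; inactive = no replicate well below -50%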;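 also: luciferase reports HSF-1 transcriptional activity via heat shock element; 0% = median of DMSO wells and -100% = zero luminescence signal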
# NR0B1 inh = inhibits human nuclear receptor DAX1; inhibition, % at 6.75 µM; HEK293 Gal4-DAX1 luciferase reporter, luminescence; 340,000 compounds, 0.99% hits;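 active = inhibition above the mean over all tested compounds plus 3 SD, cut at about 4.2% in these data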;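 also: 0% = DAX1-transfected cells with DMSO and 100% = empty-vector control cells with DMSO; inhibition shows as a rise in luminescence from relieved DAX1 repression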
# Target sequence (P51843 207-470 limits assumed): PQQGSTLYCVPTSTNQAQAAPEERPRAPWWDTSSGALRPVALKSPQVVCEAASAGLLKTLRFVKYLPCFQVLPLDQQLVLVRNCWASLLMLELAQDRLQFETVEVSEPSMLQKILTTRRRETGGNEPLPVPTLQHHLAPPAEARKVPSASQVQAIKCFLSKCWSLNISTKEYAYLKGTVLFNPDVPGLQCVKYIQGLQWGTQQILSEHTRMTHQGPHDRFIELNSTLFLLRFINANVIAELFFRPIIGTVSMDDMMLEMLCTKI
# FXN GAA850 act = activators of GAA850 frataxin (FXN) promoter; HEK293 lucGAA850 FXN promoter luciferase reporter, 24 h; percent of 10 µM SAHA response; 360,000 compounds, 0.56% hits; activation, % at 6 µM;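 active = activation above the average of all compounds screened plus 3 SD, cutoff fixed separately per campaign, cut at about 7.5% in these data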;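 also: 0% = DMSO wells and 100% = 10 µM SAHA wells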
# HSF-1 act = increases HSF-1 driven luciferase reporter signal; NIH3T3-HGL HSF-1 luciferase reporter, MG132, 8 h; 100% = twice DMSO control signal; 300,000 compounds, 1.7% hits; AID 504408; activation, % at 9 µM;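 active = mean replicate activation of at least 50% with a set share of replicates each reaching 50%; inconclusive = only one of those two conditions met; inactive = mean below 50% and too few replicates reaching it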;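 also: 0% = median of the neutral control wells and 100% = twice that signal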
# GAA30 counter = counter-screen for GAA850 frataxin promoter activators: GAA30 promoter activation; activation, % at 6 µM; shares compounds with FXN GAA850 act; 1,900 compounds, 66% hits; HEK293 lucGAA30 FXN promoter luciferase, 24 h; DMSO = 0%, 5 µM ipriflavone = 100%;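 active = mean activation above the mean of solvent-only control wells plus 3 SD, cut at about 22% in these data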;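 also: counterscreen of GAA850 promoter hits where activity marks nonselective or luminescence artifacts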
# GAA850 confirm = confirmation of GAA850 frataxin (FXN) promoter activators; shares compounds with FXN GAA850 act; HEK293 lucGAA850 FXN promoter luciferase reporter, 24 h; 100% = activation by SAHA; activation, % at 6 µM; 1,900 compounds, 86% hits; AID 588351;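 active = mean activation above a set limit taken from the primary screen, cut at about 8% in these data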;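 also: 0% = DMSO wells and 100% = 10 µM SAHA wells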
# * hit, by the source's call; ? = inconclusive; nt = no result given. Hits are enriched below; roughly 5.4% of the tested compounds scored in any of these assays.
SMILES,AHR activator,HSF1 inhib,NR0B1 inh,FXN GAA850 act,HSF-1 act,GAA30 counter,GAA850 confirm
CCCC(=O)Nc1ccc(-c2nc3cc(C)c(C)cc3o2)cc1,-8,19,2,9.8*,28,108*,48*
CCOc1ccc(C(=O)C(C)OC(=O)Cn2[nH]c(=O)c3ccccc3c2=O)cc1 (stereo unspecified),10,1,-1,1,-11,nt,nt
O=C1[C@H](Cc2ccccc2)NCC=CC[C@H](c2ccco2)N1Cc1ccccc1,nt,nt,0,11*,nt,5,7
NC(=N\N=Cc1ccco1)/C(N)=N/N=Cc1ccco1,nt,nt,4,2,nt,nt,nt
CC1CCCN(C(=O)c2nn(C)c3c2CSc2ccccc2-3)C1 (stereo unspecified),20,-11,-1,9.6*,-14,30*,12*
CCC12C(=O)C(CC)(C(c3ccccc3)=C1c1ccccc1)[C@@H]1C(=O)N(c3ccccc3)C(=O)C12 (stereo partly specified),2,4,0,11*,-5,20,11*
OCC1CCCN(C(=S)Nc2ccc(Oc3ccccc3)cc2)C1 (stereo unspecified),9,13,2,11*,26,105*,34*
C=CC[C@H](CC(=O)NCCO)C(=O)N[C@@H](COC(=O)[C@H](CC=C)CC(=O)OC(C)(C)C)Cc1c[nH]c2ccccc12,2,nt,0,-4,nt,nt,nt
Cc1ccccc1S(=O)(=O)N(C)C[C@@H]1OCc2ccccc2-c2c(n(C)c3ccccc23)C(=O)N([C@H](C)CO)C[C@@H]1C,nt,nt,0,20*,nt,18,10*
CCOC(=O)c1c(NC(=O)COC(=O)CCOc2ccccc2C)sc(C(=O)NC)c1C,3,10,1,2,19,nt,nt
COc1ccccc1N1CCN(c2cc(=O)n(-c3ccc(Br)cc3)c(=O)[nH]2)CC1,1,nt,0,11*,nt,19,12*
Cc1c(C(=O)NCc2cccc(Cl)c2)sc(=O)n1Cc1cccc(F)c1,nt,nt,nt,12*,nt,16,6
COc1ccc2oc(-c3ccncc3)cc(=O)c2c1,nt,nt,2,6,nt,nt,nt
Cc1nc2sc(-c3ccccc3)cc2c(=O)n1/N=C/N(C)C,2,29,2,7,34,nt,nt
Cc1cc(C)nc(NN2C(=O)C=CC2=O)n1,18,-2,2,2,-14,nt,nt
O=c1/c(=C/c2ccco2)sc2n1CN(c1ccccc1)CN=2,4,-1,1,-2,22,nt,nt
Cc1ccccc1NP1(=O)OCCCN1Cc1ccccc1Cl (stereo unspecified),nt,nt,0,-1,nt,nt,nt
COc1cccc(NC(=O)c2ccc3nsnc3c2)c1,20,21,0,2,1,nt,nt
CC(=O)Nc1cccc(C(=O)OCC(=O)NNC(=O)c2ccc([N+](=O)[O-])cc2)c1,0,6,1,0,34,nt,nt
Cc1ccc(OCCn2cnc3c(N)ncnc32)cc1,-1,-2,-2,8.0*,-7,-8,9.8*
COc1ccc(N2C(=O)NC(NC(=O)c3cccnc3)(C(F)(F)F)C2=O)cc1 (stereo unspecified),-1,-1,2,-1,-4,nt,nt
COc1ccc(-c2noc(-c3ccoc3C)n2)cc1OC,3,16,3,7.8*,41,96*,33*
CC(C)(C)N1C(=O)[C@H]2[C@@H](c3ccc(Br)cc3)N3C(=O)N(c4ccccc4)C(=O)[C@@]3(Cc3ccccc3)[C@H]2C1=O,-1,4,1,9.9*,19,5,14*
COc1ccc(S(=O)(=O)N2CCCN(S(=O)(=O)c3ccc(OC)c(C)c3)CC2)cc1C,0,-7,-1,8.3*,2,30*,17*
c1ccc(-n2cnnc2SCc2nc3ccccc3s2)cc1,30,15,3,7.8*,15,94*,26*
SMILES,AHR activator,HSF1 inhib,NR0B1 inh,FXN GAA850 act,HSF-1 act,GAA30 counter,GAA850 confirm
COc1ccc(N=c2oc3cc(O)ccc3cc2C(=O)NCC2CCCO2)c(OC)c1 (stereo unspecified),-13,13,1,9.7*,29,5,18*
COc1cc([N+](=O)[O-])ccc1NC(=O)CCCOc1cccc(C)c1,1,0,3,2,-2,nt,nt
Cc1ccc(C)c(C(=O)CSc2nc(C)cc(=O)[nH]2)c1,3,-1,0,0,2,nt,nt
FC(F)(F)c1cc(-c2ccccc2)nc(-n2cncn2)n1,1,-5,1,3,-12,nt,nt
CC1CCC(NC(=O)CCn2ccc3cc(S(=O)(=O)N4CCCC4)ccc32)CC1 (stereo unspecified),0,4,-1,8.4*,24,9,8.9*
Cc1cc(OCC(=O)NNC(=S)NCC2CCCO2)cc(C)c1Cl (stereo unspecified),5,16,0,3,6,nt,nt
O=C(c1ccc(S(=O)(=O)N2CCCCCC2)cc1)N1CCN(c2ccccc2F)CC1,2,-1,1,0,-10,nt,nt
C=C(C)CNC(=S)N/N=C/c1ccco1,4,2,0,4,9,nt,nt
Cc1ccnc(NC(=O)CNC(=O)c2ccc(C)s2)c1,-1,-8,2,2,-10,nt,nt
O=C(NN1CCOCC1)c1cccc(COc2cccc(Br)c2)c1,5,23,-1,8.0*,31,90*,37*
O=C1Cc2c([nH]c3ccc(Br)cc23)-c2ccccc2N1,nt,nt,4,68*,nt,167*,201*
O=C(NCc1ccco1)c1ccc(Cn2c(=O)c3sccc3n(Cc3cccc(F)c3)c2=O)cc1,-1,13,1,18*,18,25*,13*
Clc1ccc(-c2noc(CSc3nnc(Cc4cccs4)n3-c3ccccc3)n2)cc1,0,0,0,15*,24,6,4
COc1cc(C(=O)NNC(=S)NC(=O)c2ccc(F)cc2)cc(OC)c1OC,1,-3,0,2,-18,nt,nt
CC(C)(C)c1ccc(OCCn2ccccc2=O)cc1,1,32,1,8.5*,?,100*,41*
Cc1cccc(-c2noc(CSc3ccccc3)n2)c1,7,14,1,3,45,nt,nt
COc1ccc(-c2csc(C(C)(O)c3ccc(F)c(F)c3)n2)cn1 (stereo unspecified),nt,nt,nt,0,nt,nt,nt
CCCc1cc(=O)oc2c(CN3CCCC3)c(O)c(Cl)cc12,-1,-4,-1,-1,32,nt,nt
Cc1cc(C)n2nc(/C(C#N)=C/c3ccccn3)c(C#N)c2n1,6,71,0,16*,99*,32*,37*
Cc1ccc2nc(C)c(C(=O)NN=C3CCN(C)CC3)n2c1,6,-9,-3,-4,7,nt,nt
